Measurements as given in PubChem BioAssay AID1159580 (chemical genetic matrix, 2015).
Where “and” joins values, the source holds several entries; their conditions need not be identical. Equal entries are not always repeated. The whole screen tested about 5,500 compounds, of which about 2,000 (36%) were called active. Roughly 18% stayed inconclusive and do not appear here. Cut-off read from the data, not from the text of the source: active = normalized growth mostly below about 0.91 (no sharp cut-off); inconclusive = no clear call, values can overlap the other calls; inactive = mostly above about 0.92. Some of the results follow.

Experiment: chemical genetic growth profiling, strain panel (AID 1159580);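 note: tested at 20 µM; growth read once vehicle control cultures reached saturation at 30 °C; 1 = growth at the plate median or of vehicle wells; lower values mean less growth of the strain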
Conditions: growth OD
[1] = S. cerevisiae deletion strains, locus YAL013W, strain DEP1, stronger effect = lower value
[2] = S. cerevisiae deletion strains, locus YAL040C, strain CLN3, stronger effect = lower value
[3] = S. cerevisiae deletion strains, locus YDR150W, strain NUM1, stronger effect = lower value
[4] = S. cerevisiae deletion strains, locus YDR363W, strain ESC2, stronger effect = lower value
[5] = S. cerevisiae deletion strains, locus YER002W, strain NOP16, stronger effect = lower value
[6] = S. cerevisiae deletion strains, locus YGR229C, strain SMI1, stronger effect = lower value
[7] = S. cerevisiae deletion strains, locus YMR307W, strain GAS1, stronger effect = lower value
[8] = S. cerevisiae deletion strains, locus YNL153C, strain GIM3, stronger effect = lower value
[9] = S. cerevisiae deletion strains, locus YNL175C, strain NOP13, stronger effect = lower value
[10] = S. cerevisiae deletion strains, locus YNL197C, strain WHI3, stronger effect = lower value
[11] = S. cerevisiae deletion strains, locus YNL224C, strain SQS1, stronger effect = lower value
[12] = S. cerevisiae deletion strains, locus YNL322C, strain KRE1, stronger effect = lower value
[13] = S. cerevisiae deletion strains, locus YOR083W, strain WHI5 (second series), stronger effect = lower value

Measured: normalized growth

NC(=Nc1ccccc1)NC(=O)c1nc(Cl)c(N)nc1N
inactive: [1] 0.975 | [2] 0.997 | S. cerevisiae deletion strains, locus YCL061C, strain MRC1 (second series), stronger effect = lower value 1 | [3] 0.999 | [4] 0.973 | [5] 0.991 | [6] 1 | [7] 0.993 | [8] 0.986 | [9] 1.01 | [10] 1.01 | [11] 1 | [12] 0.992 | [13] 1

CN(C)c1nc(N)c(C(=O)N=C(N)N)nc1Cl
inactive: [1] 1.01 | [2] 1 | S. cerevisiae deletion strains, locus YBR021W, strain FUR4, stronger effect = lower value 1.01 | S. cerevisiae deletion strains, locus YBR229C, strain ROT2, stronger effect = lower value 1.01 | S. cerevisiae deletion strains, locus YCL029C, strain bik1, stronger effect = lower value 1.01 | S. cerevisiae deletion strains, locus YDL035C, strain GPR1, stronger effect = lower value 1.03 | S. cerevisiae deletion strains, locus YDL074C, strain BRE1, stronger effect = lower value 0.983 | S. cerevisiae deletion strains, locus YDL101C, strain DUN1, stronger effect = lower value 1.01 | S. cerevisiae deletion strains, locus YDL134C, strain PPH21, stronger effect = lower value 0.999 | S. cerevisiae deletion strains, locus YDL185W, strain tfp1, stronger effect = lower value 1.01 | S. cerevisiae deletion strains, locus YDL192W, strain arf1, stronger effect = lower value 1.01 | S. cerevisiae deletion strains, locus YDR101C, strain arx1, stronger effect = lower value 1 | [3] 0.982 and 0.999 | S. cerevisiae deletion strains, locus YDR162C, strain NBP2, stronger effect = lower value 0.985 | S. cerevisiae deletion strains, locus YDR318W, strain mcm21, stronger effect = lower value 1.02 | [4] 1 | S. cerevisiae deletion strains, locus YDR388W, stronger effect = lower value 1 | S. cerevisiae deletion strains, locus YDR502C, strain sam2, stronger effect = lower value 0.983 | S. cerevisiae deletion strains, locus YEL061C, strain CIN8, stronger effect = lower value 1.01 | [5] 1.01 | S. cerevisiae deletion strains, locus YER110C, stronger effect = lower value 1.02 | S. cerevisiae deletion strains, locus YER155C, strain BEM2, stronger effect = lower value 1.01 | S. cerevisiae deletion strains, locus YER167W, strain BCK2, stronger effect = lower value 1.02 | S. cerevisiae deletion strains, locus YGL078C, strain dbp3, stronger effect = lower value 0.989 | S. cerevisiae deletion strains, locus YGL086W, strain mad1, stronger effect = lower value 1.02 | S. cerevisiae deletion strains, locus YGL248W, strain PDE1, stronger effect = lower value 1 | S. cerevisiae deletion strains, locus YGR078C, strain PAC10, stronger effect = lower value 0.99 | S. cerevisiae deletion strains, locus YGR135W, strain pre9, stronger effect = lower value 0.967 | [6] 1 | S. cerevisiae deletion strains, locus YGR252W, strain gcn5, stronger effect = lower value 1.02 | S. cerevisiae deletion strains, locus YHR030C, strain SLT2, stronger effect = lower value 1.01 | S. cerevisiae deletion strains, locus YHR079C, strain IRE1 (second series), stronger effect = lower value 1.01 | S. cerevisiae deletion strains, locus YHR094C, strain hxt1, stronger effect = lower value 0.998 | S. cerevisiae deletion strains, locus YHR129C, strain ARP1, stronger effect = lower value 1.01 | S. cerevisiae deletion strains, locus YHR200W, strain rpn10, stronger effect = lower value 1 | S. cerevisiae deletion strains, locus YIL066C, strain RNR3, stronger effect = lower value 1.02 | S. cerevisiae deletion strains, locus YIL073C, strain SPO22, stronger effect = lower value 1.07 | S. cerevisiae deletion strains, locus YIL125W, strain kgd1, stronger effect = lower value 1 | S. cerevisiae deletion strains, locus YIR030C, strain dcg1, stronger effect = lower value 0.998 | S. cerevisiae deletion strains, locus YJL095W, strain BCK1, stronger effect = lower value 0.997 | S. cerevisiae deletion strains, locus YJL134W, strain LCB3, stronger effect = lower value 1 | S. cerevisiae deletion strains, locus YJL168C, strain set2, stronger effect = lower value 1 | S. cerevisiae deletion strains, locus YJL187C, strain SWE1 (second series), stronger effect = lower value 0.988 | S. cerevisiae deletion strains, locus YJR043C, strain POL32, stronger effect = lower value 1.03 | S. cerevisiae deletion strains, locus YJR075W, strain HOC1, stronger effect = lower value 1.01 | S. cerevisiae deletion strains, locus YKL009W, strain mrt4, stronger effect = lower value 1.06 | S. cerevisiae deletion strains, locus YKL068W, stronger effect = lower value 0.997 | S. cerevisiae deletion strains, locus YKL085W, strain MDH1 (second series), stronger effect = lower value 1.01 | S. cerevisiae deletion strains, locus YKL085W, strain MDH1, stronger effect = lower value 1.01 | S. cerevisiae deletion strains, locus YKL190W, strain CNB1, stronger effect = lower value 1.01 | S. cerevisiae deletion strains, locus YKR001C, strain vps1, stronger effect = lower value 1.02 | S. cerevisiae deletion strains, locus YLR039C, strain RIC1, stronger effect = lower value 1.06 | S. cerevisiae deletion strains, locus YLR058C, strain SHM2, stronger effect = lower value 1.01 | S. cerevisiae deletion strains, locus YLR102C, strain apc9, stronger effect = lower value 1 | S. cerevisiae deletion strains, locus YLR262C, strain YPT6, stronger effect = lower value 1.04 | S. cerevisiae deletion strains, locus YLR268W, strain sec22, stronger effect = lower value 0.988 | S. cerevisiae deletion strains, locus YLR330W, strain CHS5, stronger effect = lower value 1.01 | S. cerevisiae deletion strains, locus YLR342W, strain FKS1 (second series), stronger effect = lower value 1.07 | S. cerevisiae deletion strains, locus YLR371W, strain rom2, stronger effect = lower value 1.01 | S. cerevisiae deletion strains, locus YLR418C, strain cdc73, stronger effect = lower value 0.925 | S. cerevisiae deletion strains, locus YML016C, strain PPZ1, stronger effect = lower value 1 | S. cerevisiae deletion strains, locus YML032C, strain rad52, stronger effect = lower value 1.03 | S. cerevisiae deletion strains, locus YML124C, strain tub3, stronger effect = lower value 0.999 | S. cerevisiae deletion strains, locus YMR078C, strain ctf18, stronger effect = lower value 1.01 | S. cerevisiae deletion strains, locus YMR223W, strain ubp8, stronger effect = lower value 1.02 | S. cerevisiae deletion strains, locus YMR263W, strain SAP30, stronger effect = lower value 0.988 | [7] 1.06 | S. cerevisiae deletion strains, locus YNL067W, strain RPL9B, stronger effect = lower value 0.986 | S. cerevisiae deletion strains, locus YNL128W, strain TEP1, stronger effect = lower value 1.01 | [8] 0.999 and 0.967 | [9] 1.01 | [10] 1 | [11] 1.01 | S. cerevisiae deletion strains, locus YNL233W, strain BNI4, stronger effect = lower value 0.989 | S. cerevisiae deletion strains, locus YNL250W, strain rad50, stronger effect = lower value 1.01 | S. cerevisiae deletion strains, locus YNL271C, strain bni1, stronger effect = lower value 1.01 | S. cerevisiae deletion strains, locus YNL298W, strain CLA4, stronger effect = lower value 1.01 | S. cerevisiae deletion strains, locus YNL307C, strain MCK1, stronger effect = lower value 1.02 | [12] 1.01 | S. cerevisiae deletion strains, locus YNR052C, strain pop2, stronger effect = lower value 1.02 | S. cerevisiae deletion strains, locus YOL006C, strain TOP1, stronger effect = lower value 0.981 | S. cerevisiae deletion strains, locus YOL012C, strain htz1 1.37 | S. cerevisiae deletion strains, locus YOL147C, strain pex11, stronger effect = lower value 1.01 | S. cerevisiae deletion strains, locus YOR061W, strain CKA2, stronger effect = lower value 1.01 | S. cerevisiae deletion strains, locus YOR069W, strain VPS5, stronger effect = lower value 1.01 | [13] 1.01 | S. cerevisiae deletion strains, locus YOR136W, strain idh2, stronger effect = lower value 1 | S. cerevisiae deletion strains, locus YOR144C, strain elg1, stronger effect = lower value 1 | S. cerevisiae deletion strains, locus YOR184W, strain ser1, stronger effect = lower value 1.05 | S. cerevisiae deletion strains, locus YOR316C, strain cot1, stronger effect = lower value 1 | S. cerevisiae deletion strains, locus YPL055C, strain LGE1, stronger effect = lower value 0.956 | S. cerevisiae deletion strains, locus YPL241C, strain CIN2, stronger effect = lower value 0.999 | S. cerevisiae deletion strains, locus YPR119W, strain clb2, stronger effect = lower value 0.988 | S. cerevisiae deletion strains, locus YPR141C, strain kar3, stronger effect = lower value 0.999 | S. cerevisiae deletion strains, locus YPR163C, strain tif3, stronger effect = lower value 0.999 | S. cerevisiae deletion strains, locus YPR167C, strain met16, stronger effect = lower value 1 | S. cerevisiae deletion strains, strain wtn01, stronger effect = lower value 0.997 | S. cerevisiae strains, strain wild type, stronger effect = lower value 1.01
